Measurements taken from PubChem BioAssay (NCATS).
Records with an inconclusive call do not appear. A call without a number means that no potency is given here. The source made the active and inactive calls. Calls come from the whole dose curve; as a rule, active = well fitted inhibition curve with a large enough effect; inconclusive = small, poorly fitted or top-dose-only effect; inactive = flat fitted curve, though single readings scatter.

experiment: P-glycoprotein substrates identified in KB-8-5-11 adenocarcinoma cell line, qHTS therapeutic library screen (AID 1346987); conditions: KB-8-5-11 (P-gp overexpressing) viability, CellTiter-Glo, 72 h; series mostly up to 44.5 µM; note: nearly all actives have a fitted effect of over 65% in size
Method in brief: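 Human cervical adenocarcinoma KB-8-5-11 cells, selected in colchicine to over-express P-gp and assayed without it, were exposed for 72 h to titrated compounds. An ATP-based luminescent viability signal gave AC50.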
Potency is the fitted concentration of half-maximal effect.

| Compound | Potency | outcome |
| --- | --- | --- |
| O=C(O)/C=C/c1ccc(-c2ccc(O)c(C34CC5CC(CC(C5)C3)C4)c2)cc1 | 580 nM (active) |  |
| O=C(Nc1ccc(S(=O)(=O)Nc2ccccc2Cl)c(Cl)c1)c1ccccn1 | inactive |  |
| C=C[C@H]1[C@H](O[C@@H]2O[C@H](CO)[C@@H](O)[C@H](O)[C@H]2O)OC=C(C(=O)OC)[C@H]1C/C=C(/C=O)[C@@H]1C(C(=O)OC)=CO[C@@H](O[C@@H]2O[C@H](CO)[C@@H](O)[C@H](O)[C@H]2O)[C@@H]1C=C | inactive |  |
| CCC(=O)O[C@H]1C(C)(C)[C@H]([C@@H](O)C(=O)OC)[C@]2(C)C(=O)[C@@]1(O)[C@H]1O[C@]13C1CC(=O)O[C@@H](c4ccoc4)[C@]1(C)CCC32 (stereo partly drawn) | inactive |  |
| FC(F)(F)c1ccc(Nc2nc(-c3c(C(F)(F)F)nc4ccccn34)cs2)cc1 | 461 nM (active) |  |
| CC(C)C(C(=O)N(C)C(C)C(N)=O)N(C)C(=O)C1CCCN1C(=O)/C=C/C=C/C(O)C(C)O (stereo not drawn) | inactive |  |
| CCOC(=O)CCN(C(=O)c1ccc2c(c1)nc(CNc1ccc(C(=N)N)cc1)n2C)c1ccccn1 | inactive |  |
| Cc1[nH]c2ccccc2c1C1=C(NCCc2ccc(F)cc2)C(=O)N(C)C1=O | 16400 nM (active) |  |
| O=C1N=C(N2CCOCC2)CN1c1ccc(Cl)cc1 | inactive |  |
| COC(=O)C1=C2Nc3ccccc3C23CCN2CCCC(C(C)O)(C1)C23 (stereo not drawn) | inactive |  |
| CC1(C)CC[C@]2(C(=O)O[C@@H]3O[C@H](CO)[C@@H](O)[C@H](O)[C@H]3O)CC[C@]3(C)C(=CCC4[C@@]5(C)CC[C@H](O[C@@H]6O[C@H](C(=O)O)[C@@H](O)[C@H](O[C@@H]7O[C@H](CO)[C@H](O)[C@H](O)[C@H]7O)[C@H]6O)C(C)(C)C5CC[C@]43C)C2C1 (stereo partly drawn) |  | inactive [at 9.29 µM] |
| C/C=C(\C)C(=O)O[C@@H]1CC2[C@@H](CC=C3C[C@@H](O[C@H]4C[C@H](OC)[C@H](O[C@H]5C[C@H](OC)[C@H](O[C@@H]6O[C@H](C)[C@@H](O[C@H]7C[C@H](OC)[C@H](O[C@@H]8O[C@H](CO)[C@@H](O)[C@H](O)[C@H]8O)[C@@H](C)O7)[C@H](OC)[C@H]6O)[C@@H](C)O5)[C@@H](C)O4)CC[C@@]32C)[C@@]2(O)CC[C@H](C(C)=O)[C@@]12C (stereo partly drawn) |  | inactive [at 9.29 µM] |
| CC1(C)CC2C(C1)C(C)(O)C13CC1(COC3=O)C2O (stereo not drawn) | inactive |  |
| CC(C)C(NC(=O)c1ccc2ccccc2n1)C(=O)NC(CC(=O)O)C(=O)COc1c(F)cccc1F (stereo not drawn) | inactive |  |
| Cc1ccc(S(=O)(=O)Cc2nc(-c3ccc(C(=O)NCc4cccnc4)cc3)oc2C)cc1 | 58 nM (active) |  |
| CCc1c(C)nc2c(-c3cnn(-c4cc(CO)ccn4)c3)c[nH]n2c1=O | inactive |  |
| C[C@@H]1O[C@@H](O[C@@H]2[C@@H](O[C@@H]3O[C@@H](C)[C@H](O[C@@H]4OC[C@H](O)[C@H](O[C@@H]5OC[C@@H](O)[C@H](O)[C@H]5O)[C@H]4O)[C@@H](O[C@@H]4OC[C@](O)(CO)[C@H]4O)[C@H]3O)[C@H](OC(=O)[C@]34CCC(C)(C)C[C@H]3C3=CCC5[C@@]6(C)C[C@H](O)[C@H](O[C@@H]7O[C@H](CO[C@@H]8OC[C@H](O)[C@H](O)[C@H]8O)[C@@H](O)[C@H](O)[C@H]7O)C(C)(C)C6CC[C@@]5(C)[C@]3(C)C[C@H]4O)OC[C@H]2O)[C@H](O)[C@H](O)[C@H]1O (stereo partly drawn) |  | inactive [at 9.29 µM] |
| CN1c2ccccc2C(=O)N2CCC3c4ccccc4NC3C21 (stereo not drawn) | 2020 nM (active) |  |
| Cn1c(=O)cc(N2CCCC(N)C2)n(Cc2cc(F)ccc2C#N)c1=O (stereo not drawn) | inactive |  |
| CC(C)=CC/C=C(\C)[C@H]1CC[C@]2(C)[C@@H]1[C@H](O)C[C@@H]1[C@@]3(C)CC[C@H](O)C(C)(C)[C@@H]3[C@@H](O[C@@H]3O[C@H](CO)[C@@H](O)[C@H](O)[C@H]3O)C[C@]12C | inactive |  |
| C[C@H](O)[C@H](O)/C=C/c1cccc(O)c1CO | inactive |  |
| CC(=O)O[C@@H]1[C@@H](O)[C@H](O[C@H]2CC[C@]34C[C@]35CC[C@]3(C)[C@@H]([C@@]6(C)CC[C@@H](C(C)(C)O)O6)[C@@H](O)C[C@@]3(C)[C@@H]5C[C@H](O[C@@H]3O[C@H](CO)[C@@H](O)[C@H](O)[C@H]3O)[C@H]4C2(C)C)OC[C@H]1O | inactive |  |
| CC(C)CC(=O)O[C@@H]1OC=C(CO[C@@H]2O[C@H](CO)[C@@H](O)[C@H](O)[C@H]2O)[C@H]2[C@@H]3O[C@H]3[C@@](O)(CO)[C@@H]12 | inactive |  |
